Measurements taken from PubChem BioAssay (NCATS).
Records with an inconclusive call do not appear. Where a call stands in place of a potency, no number is given. Unmarked numbers belong to inactive results. The source made the active and inactive calls. The call rests on the fitted dose curve; in most records, active means well fitted inhibition curve with a large enough effect; inconclusive means small, poorly fitted or top-dose-only effect; inactive means flat fitted curve, though single readings scatter. Where a SMILES comes first, the peptide text is derived from it.

The compounds below were run against Calcium and integrin-binding protein 1 (Homo sapiens) (UniProt Q99828) (assay: Primary qHTS for Identification of Calcium Integrin Binding Protein 1 (CIB1) Competitor (AID 1508620;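 further: GST tagged CIB1 binding a fluorescein labelled alphaIIb integrin peptide tracer; top concentration of the series differs between compounds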)). Conditions: CIB1-GST / FITC-alphaIIb peptide fluorescence polarization; series mostly up to 57.7 µM.
Summary of the method: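 CIB1-GST (1 uM final) and compound incubated 15 min at room temperature before adding FITC-alphaIIb peptide tracer (100 nM final). Competition for binding read by fluorescence polarization (ex 480, em 540) after another 15 min at room temperature.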

Calcium and integrin-binding protein 1 (Homo sapiens), sequence (Q99828 whole entry, looked up): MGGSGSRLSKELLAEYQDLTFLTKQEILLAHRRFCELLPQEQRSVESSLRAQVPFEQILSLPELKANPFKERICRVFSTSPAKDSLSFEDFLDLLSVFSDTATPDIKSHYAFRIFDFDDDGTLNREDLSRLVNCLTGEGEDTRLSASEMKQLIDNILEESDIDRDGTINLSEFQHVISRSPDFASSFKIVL

Compound	Potency	activity change, negative = inhibition
CC1=CCC2C(C)(CO)CCCC2(CO)C1CO (stereo unspecified)	inactive	–
C=C(C)[C@H]1C[C@@H](O)C(=C)CC[C@@H](O)C(=C)[C@@H](O)C1	inactive	–
CC1=C2C(=O)O[C@@H](c3ccoc3)[C@]2(C)CCC1	inactive	–
COc1cc(-c2cccc(O)c2)cc2c1OCO2	inactive	–
CC[C@H]1OC(=O)C[C@@H](O)[C@H](C)[C@@H](O[C@@H]2O[C@H](C)[C@@H](O)[C@H](N(C)C)[C@H]2O)[C@@H](CCN2C[C@H](C)C[C@H](C)C2)C[C@@H](C)C(=O)/C=C/C(C)=C/[C@@H]1CO[C@@H]1O[C@H](C)[C@@H](O)[C@@H](OC)[C@H]1OC	inactive	–
C[C@@H]1CC[C@]2(C(=O)O)CC[C@]3(C(=O)O)C(=CCC4[C@@]5(C)CC[C@H](O[C@@H]6O[C@@H](C)[C@H](O[C@@H]7O[C@H](CO)[C@@H](O)[C@H](O)[C@H]7O)[C@@H](O)[C@H]6O)C(C)(C)C5CC[C@]43C)C2[C@H]1C (stereo partly specified)	inactive	–
C/C=C(/C)C(=O)O[C@H]1C=C(C)C[C@H](OC(=O)c2ccc(O)cc2)C2[C@](O)(C(C)C)CC[C@@]21C (stereo partly specified)	inactive	–
COc1cc(C(C)=O)ccc1O[C@@H]1O[C@H](CO[C@@H]2O[C@@H](C)[C@H](O)[C@@H](O)[C@H]2O)[C@@H](O)[C@H](O)[C@H]1O	inactive	–
C[C@]12CCC(=O)C=C1[C@@H](O)C[C@@H]1[C@@H]2[C@@H](O)C[C@@]2(C)[C@H]1CC[C@]2(O)C(=O)CO	inactive	–
CC(C)(O)C1CCC2(C)C3C(O)C4C(C13)C42CO (stereo unspecified)	inactive	–
C=C1C(=O)OC2CC(C)=C(C(C)CCCO[C@@H]3O[C@H](CO)[C@@H](O)[C@H](O)[C@H]3O)C(O)C12 (stereo partly specified)	inactive	–
CC1CCC(=O)CC(O)C(O)CC(=O)O1 (stereo unspecified)	inactive	–
COC(=O)CC[C@@H](C)[C@H]1CC[C@H]2[C@@H]3CC(=O)[C@H]4C[C@H](OC(C)=O)CC[C@]4(C)[C@H]3CC[C@]12C	inactive	–
NC(=O)c1cccc(-c2cc(O)cc(OC(=O)NC3CCCCC3)c2)c1	inactive	–
COc1ccc(C2=CC(=O)OC2Cc2ccc(O)cc2)c(O)c1 (stereo unspecified)	inactive	–
CC1(C)CC2C3=CCC4C5(C)CCC(OC6OC(C(=O)O)C(O)C(O)C6OC6OC(CO)C(O)C(O)C6OC6OC(CO)C(O)C(O)C6O)C(C)(CO)C5CCC4(C)C3(C)CCC2(C)C(OC2OCC(O)C(OC3OC(CO)C(O)C(O)C3O)C2O)C1O (stereo unspecified)	–	-16.4% [at 12.4 µM]

Compound	Potency	activity change, negative = inhibition
O=C(CCO[C@@H]1O[C@H](CO)[C@@H](O)[C@H](O)[C@H]1O)c1ccc(O)cc1	inactive	–
Oc1ccc([C@H]2COc3cc(O)ccc3C2)cc1	inactive	–
NC(=O)c1ccc(OCC2NC(=O)C3CCCN3C2=O)cc1 (stereo unspecified)	inactive	–
CCN(c1cc(C#CCN2CCOCC2)cc(C(=O)NCc2c(C)cc(C)[nH]c2=O)c1C)C1CCC(N(C)CCOC)CC1 (stereo unspecified)	inactive	–
CC(C)C(C#N)O[C@@H]1O[C@H](CO[C@@H]2OC[C@](O)(CO)[C@H]2O)[C@@H](O)[C@H](O)[C@H]1O (stereo partly specified)	inactive	–
CC1CCC2C(C)(C)C(O)CCC2(C)C12Cc1c(O)cc3c(c1O2)C(N)=NC3 (stereo unspecified)	inactive	–
CC1(C)CCC[C@@]2(C)[C@H]1[C@H](O)C=C1COC(=O)[C@@]12O	inactive	–
O=C(O[C@H]1[C@@H]2C=CO[C@@H](O[C@@H]3O[C@H](CO)[C@@H](O)[C@H](O)[C@H]3O)[C@@H]2[C@@]2(CO)O[C@@H]12)c1ccc(O)cc1	inactive	–
CC/C=C\C[C@H]1C(=O)C=C[C@@H]1CCCCCCCC(=O)O	inactive	–
CCCCCCc1cccc(NC(=O)[C@H](N)CCP(=O)(O)O)c1	inactive	–
CC1=CCC2C(C)(CO)CCCC2(C)C1CC12OC1C(O)C(CO)=CC2O (stereo unspecified)	inactive	–
C/C=C1\[C@H](O[C@@H]2O[C@H](CO)[C@@H](O)[C@H](O)[C@H]2O)OC=C(C(=O)OC)[C@H]1CC(=O)OC	inactive	–
C[C@@H](O)[C@H](N)C(=O)N1CCC[C@H]1C(=O)N1CCC[C@H]1C(=O)N[C@H](C(N)=O)[C@@H](C)O (H-TPPT-NH2)	inactive	–
CC1OC(O[C@H]2[C@@H](O)C[C@@]3(C)C([C@H](O)C[C@]4(C)C3CC=C3C5CC(C)(C)CC[C@]5(C(=O)OC5OC(CO)C(O)C(O)C5OC5OCC(OC6OCC(OC7OCC(O)C(O)C7O)C(O)C6O)C(OC6OCC(O)(CO)C6O)C5O)CC[C@]34C)[C@]2(C)CO)C(O)C(O)C1O (stereo partly specified)	–	-4.55% [at 12.4 µM]
CCC(C)C(=O)O[C@@H]1[C@@H](O)[C@@H](O[C@H]2O[C@H](CO)[C@@H](O)[C@H](O)[C@H]2O)O[C@H](CO)[C@H]1O (stereo partly specified)	inactive	–
